Experiment [1] can be described thus: reducers of endogenous Her2 protein level, primary screen, SKBR3 breast tumor cells, AlphaScreen, ATP viability (AID 461;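 active means Her2 level under about 52% in both replicate screens, with viability over 70% of control, limit read from the data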;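 on Her2 level: lower value means less Her2 protein in the cells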;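 on viability: percent of carrier control wells set as 100% viability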). The following applies: 18-24 h, measured here: SKBR3 viability, ATP luminescence, at 10 µM.
The target of experiment [2] is Receptor tyrosine-protein kinase erbB-2 (Homo sapiens) (UniProt P04626). The description is as above. The following applies: 18-24 h, at 10 µM, stronger effect = lower value.
Experiment [3] can be described thus: SK-BR-3 cell growth inhibitors, pilot screen, 24 h, human (AID 572;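 active means viability at or below 10% of carrier control in both of two separate runs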;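 further: compound exposure lasted between 18 and 24 h rather than exactly 24 h; 100% = carrier-treated control wells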). The following applies: SK-BR-3 viability, CellTiter-Glo luminescence, at 10 µM, stronger effect = lower value.
Experiment [4] in a line: HUVEC growth inhibition – cell-based, human, primary screen (AID 575;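 active means viability at or below 30% in both replicate assays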;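 further: 100% = median of untreated cell wells with 0.1% DMSO on each plate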). The following applies: HUVEC proliferation, CellTiter-Glo luminescence, 72 h; at 10 µM; stronger effect = lower value.
Experiment [5] can be described thus: growth inhibitors of H69AR lung tumor, primary screen, human, duplicate replicates (AID 580).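 Further: 100% = mean luminescence of untreated wells and 0% = no signal.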 The following applies: H69AR lung tumor cells viability, ATP luminescence, 72 h; at 10 µM; stronger effect = lower value.
Experiment [6] in a line: reversal of MRP1-mediated doxorubicin resistance, pilot screen, H69AR cells, doxorubicin co-treatment (AID 601;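 active means viability loss from added drug above about 55%, and viability with drug at most 40%, in both replicates, limit read from the data, passing the limit was not always enough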). The following applies: CellTiter-Glo, 72 h, at 10 µM; for differential viability (reversal): stronger effect = higher value.
Experiment [7] can be described thus: 384-well plate pilot, post-Golgi transport modulator project, inhibition of yeast transport mutant growth (AID 636; in the data active means inhibition above about 31%). The following applies: absorbance 615 nm, about 18 h, stronger effect = higher value.
Experiment [8] can be described thus: growth suppression of yeast trafficking mutant, preliminary HTS, modulators of trafficking downstream of Golgi apparatus project, 1536-format plate, OD 615 nm (AID 637; in the data active means inhibition above about 30%). The following applies: yeast transport mutant growth, absorbance 615 nm, 18 h; stronger effect = higher value.
The nature of experiment [9]: OD615 S. cerevisiae growth inhibition, permissive medium, pilot counter-assay, permissive growth control for S. cerevisiae lifespan shortening project (AID 705;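 active means growth inhibition above 25% in both replicates, a cutoff set 3 SD above the mean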). The following applies: OD615, 24 h, at 10 µM, stronger effect = higher value.
A short description of experiment [10]: Restrictive medium S. cerevisiae growth inhibition, OD615, pilot screen of yeast lifespan reduction project, restrictive growth control (AID 706;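 active means growth inhibition above a set limit, 3 SD over mean compound inhibition, in both replicates, cut at about 43% in these data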;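 further: modified DeaD lifespan yeast strain shifted to restrictive glucose medium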). The following applies: OD615, 48 h, at 10 µM, stronger effect = higher value.
The nature of experiment [11]: viability gain of MRP-1-high H69AR cells under doxorubicin, pilot screen, MRP-1 activator project, CellTiter-Glo, duplicate (AID 807;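 active means viability increase at or above a cutoff of the median across tested compounds plus 3 SD, cut at about 8.5% in these data, passing the limit was not always enough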;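 further: compound pretreatment 18-22 h then 72 h combined with doxorubicin; 0% = doxorubicin alone and 100% = vehicle without doxorubicin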). The following applies: H69AR viability with doxorubicin, CellTiter-Glo luminescence; at 10 µM; stronger effect = higher value.
The nature of experiment [12]: growth suppression of beta-catenin knockout HCT116, pilot screen, human colon tumor cells (AID 823;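 active means cell viability at or below a set limit in both duplicate runs, the limit being the all-compound median minus 4 SD, cut at about 23% in these data, passing the limit was not always enough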;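 further: 0% = wells killed by 20 µM Hyamine and 100% = untreated DMSO cell wells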). The following applies: CellTiter-Glo, 60 h, at 10 µM, stronger effect = lower value.
The nature of experiment [13]: growth suppression of PTEN-deleted HCT116, pilot screen, cell-based, HCT116 clonal line, CellTiter-Glo (AID 824;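 active means viability at or below 27.92% in each of two runs, the all-compound median minus 4 SD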;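 further: 0% = 20 µM Hyamine control and 100% = vehicle cell control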). The following applies: 60 h, at 10 µM, stronger effect = lower value.
A short description of experiment [14]: inhibitors of the yeast RAM network, pilot screen, dse1pr::URA3 reporter, 5-FOA selection (AID 869;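 active means inhibition over a set limit, the all-compound mean plus 3 SD, in both replicate runs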;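 further: 0% = DMSO wells with no growth and 100% = 10 µM 1-NA-PP1 with full growth; RAM network block rescues cells from 5-FOA so hits raise OD615 growth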). The following applies: S. cerevisiae dse1pr::URA3 5-FOA growth, OD615, 2 d; at 10 µM; stronger effect = higher value; strain carries analog-sensitive mutant Cbk1 kinase.
Experiment [15] can be described thus: RAM signaling pathway blockade in yeast – S. cerevisiae, Pdr1DBD-CYC8 efflux-inhibited sensitized strain, primary screen (AID 1298;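 active means RAM network inhibition above 8.4% in each of two replicates, 3 SD over the compound average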;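 further: 0% = DMSO untreated cells without growth and 100% = 10 µM 1-NA-PP1 full growth; higher means more yeast growth rescued from 5-FOA killing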). The following applies: S. cerevisiae cbk1-as DSE1-URA3 strain, 5-FOA growth OD615, 2 d; at 50 µM; stronger effect = higher value.
[16] abbreviates: H69AR cells + 2 uM doxorubicin, measured here: viability with 2 uM doxorubicin, stronger effect = lower value.
Where [17] appears, read: H69AR cells, compound alone cytotoxicity.

Molecules are shown by their SMILES. Inconclusive results are not listed. Activity calls are given as the source filed them.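 How the source made its calls, unless noted: active means viability at or under a set limit in both replicates, limit being median viability minus 3 SD (cut at about 48% in these data, passing the limit was not always enough); inconclusive means at or under the limit in just one replicate; inactive means at or above the limit in both replicates.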

Receptor tyrosine-protein kinase erbB-2 (Homo sapiens), sequence (P04626 whole entry, looked up): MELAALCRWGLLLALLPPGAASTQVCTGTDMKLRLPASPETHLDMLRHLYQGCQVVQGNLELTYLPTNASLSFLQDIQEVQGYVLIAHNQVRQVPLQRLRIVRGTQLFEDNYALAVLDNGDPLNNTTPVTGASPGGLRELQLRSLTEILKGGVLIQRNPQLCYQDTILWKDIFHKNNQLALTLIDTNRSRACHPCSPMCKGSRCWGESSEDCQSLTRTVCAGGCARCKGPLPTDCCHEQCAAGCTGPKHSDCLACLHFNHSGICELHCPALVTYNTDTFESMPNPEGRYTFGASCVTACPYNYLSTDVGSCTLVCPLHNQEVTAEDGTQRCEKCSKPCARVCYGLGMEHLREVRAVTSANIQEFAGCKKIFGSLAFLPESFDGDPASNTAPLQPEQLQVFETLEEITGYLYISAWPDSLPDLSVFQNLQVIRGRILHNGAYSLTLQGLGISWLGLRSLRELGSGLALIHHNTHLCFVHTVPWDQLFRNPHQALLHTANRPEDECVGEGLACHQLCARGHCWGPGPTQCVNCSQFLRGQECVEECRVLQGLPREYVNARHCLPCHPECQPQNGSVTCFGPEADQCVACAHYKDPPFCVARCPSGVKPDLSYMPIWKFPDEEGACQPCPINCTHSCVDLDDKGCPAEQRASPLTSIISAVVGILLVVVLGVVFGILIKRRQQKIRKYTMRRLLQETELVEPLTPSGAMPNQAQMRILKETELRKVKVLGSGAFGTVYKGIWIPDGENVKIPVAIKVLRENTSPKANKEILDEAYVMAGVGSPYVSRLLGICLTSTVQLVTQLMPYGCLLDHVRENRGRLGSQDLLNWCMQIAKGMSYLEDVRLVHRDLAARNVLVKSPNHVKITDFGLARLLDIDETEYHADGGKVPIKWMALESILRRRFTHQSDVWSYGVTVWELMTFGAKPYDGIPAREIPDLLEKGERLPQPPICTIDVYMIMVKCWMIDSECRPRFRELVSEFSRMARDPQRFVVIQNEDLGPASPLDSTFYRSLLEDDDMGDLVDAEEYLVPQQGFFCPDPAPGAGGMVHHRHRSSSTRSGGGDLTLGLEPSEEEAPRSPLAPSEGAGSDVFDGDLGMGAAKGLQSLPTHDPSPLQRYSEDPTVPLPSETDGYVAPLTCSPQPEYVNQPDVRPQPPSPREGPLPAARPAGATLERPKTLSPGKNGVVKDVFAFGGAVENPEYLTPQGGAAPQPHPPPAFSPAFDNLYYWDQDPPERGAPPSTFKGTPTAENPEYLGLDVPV

Consider `COc1ccc(CCNC(=O)c2cnn3ccccc23)c(OC)c1OC`, for which the viability in [1] was 92.5%; in [3], 92.5% (inactive); in experiment [4], 78.8% (inactive); in experiment [5], 96.5% (inactive); in [6] (setting [16]), 97%; in experiment [6] (setting [17]), 96.5%. For the same molecule, the viability in experiment [12] was 101% (inactive); in experiment [13], 87.8% (inactive). In addition, the Her2 level in experiment [2] is 98.5% (inactive). Besides, the differential viability (reversal) in experiment [6] (H69AR cells + 2 uM doxorubicin) is -0.525% (inactive). Also, the results for the inhibition in experiment [7], in [8] and in experiment [14] were -5.6% (inactive), -2.67% (inactive) and 1.33% (inactive), respectively. Besides, the growth inhibition in [9] is -9.7% (inactive); in [10], -2.3% (inactive). The viability increase in experiment [11] was -1.15% (inactive). For the same molecule, in experiment [15], the RAM network inhibition is 3.06% (inactive).

Consider `CNC(=O)CN(c1ccc(C(C)C)cc1)S(C)(=O)=O`, for which the viability is 94% in experiment [1]; 94% (inactive) in experiment [3]; 95.6% (inactive) in [4]; 86.3% (inactive) in [5]; 85.9% in [6] (setting [16]); 86.3% in experiment [6] (setting [17]). The viability is 95% (inactive) in experiment [12] and 96.1% (inactive) in experiment [13]. The Her2 level in experiment [2] is 108% (inactive). The differential viability (reversal) in [6] (H69AR cells + 2 uM doxorubicin) was 0.39% (inactive). For the same molecule, the results for the inhibition in experiment [7], in experiment [8] and in experiment [14] were -3.25% (inactive), -4% (inactive) and 1.04% (inactive), respectively. Further, the growth inhibition in experiment [9] is -10.4% (inactive); in [10] it was -21.6% (inactive). Further, the viability increase in [11] is 0.08% (inactive). In experiment [15], the RAM network inhibition was 2.63% (inactive).

For `CCCCn1c(NCc2ccccc2O)nc2ccccc21`, the viability was 98% in experiment [1]; 98% (inactive) in [3]; 79.5% (inactive) in experiment [4]; 88.1% (inactive) in [5]; 83.4% in experiment [6] (setting [16]); 88.1% in [6] (setting [17]). In addition, the viability is 79.7% (inactive) in experiment [12] and 75.1% (inactive) in experiment [13]. Moreover, the Her2 level in [2] is 124% (inactive). Further, the differential viability (reversal) in experiment [6] (H69AR cells + 2 uM doxorubicin) is 4.67% (inactive). In addition, the inhibition in [7] was -4.27% (inactive); in experiment [8], -2.33% (inactive); in experiment [14], 0.34% (inactive). For the same molecule, the growth inhibition in experiment [9] was -1.67% (inactive); in experiment [10] it was -11.8% (inactive). For the same molecule, the viability increase in [11] is -5.25% (inactive). Besides, in experiment [15], the RAM network inhibition was 3.36% (inactive).

On to `O=C(COc1ccc2ccccc2c1)N1CCCC1`, for which the viability was 101% in experiment [1]; 101% (inactive) in experiment [3]; 85.3% (inactive) in [4]; 90% (inactive) in experiment [5]; 81.4% in [6] (setting [16]); 90% in [6] (setting [17]). Besides, the viability in experiment [12] is 96.2% (inactive); in experiment [13], 101% (inactive). For the same molecule, the Her2 level in [2] was 88.5% (inactive). In addition, the differential viability (reversal) in experiment [6] (H69AR cells + 2 uM doxorubicin) was 8.64% (inactive). Moreover, the inhibition in experiment [7] was 0.38% (inactive); in experiment [8], -6% (inactive); in experiment [14], 0.745% (inactive). For the same molecule, the growth inhibition in experiment [9] and in experiment [10] was -2.41% (inactive) in each case. The viability increase in experiment [11] is -0.13% (inactive). Besides, the RAM network inhibition in [15] is 6.48% (inactive).

For `Cc1ccc(-n2ncc3c(=O)[nH]c(SC(C)C)nc32)cc1`, the viability in experiment [1] is 93%; in [3] it was 93% (inactive); in experiment [4], 84.9% (inactive); in [5], 80.1% (inactive); in [6] (setting [16]), 68.7%; in [6] (setting [17]), 80.1%. Moreover, the viability in experiment [12] was 98.4% (inactive); in [13], 87.4% (inactive). Moreover, the Her2 level in [2] was 104% (inactive). The differential viability (reversal) in experiment [6] (H69AR cells + 2 uM doxorubicin) is 11.3% (inactive). For the same molecule, the inhibition in experiment [7] was -4.4% (inactive); in [8] it was -6% (inactive); in [14], 3.35% (inactive). For the same molecule, the growth inhibition in experiment [9] is -3.77% (inactive); in experiment [10], -5.77% (inactive). In addition, the viability increase in experiment [11] is -3.9% (inactive). Also, the RAM network inhibition in experiment [15] was 4.11% (inactive).

Values taken from PubChem BioAssay.
